Screening results deposited in PubChem BioAssay by National Center for Advancing Translational Sciences (NCATS).
Hits are enriched below; roughly 1.3% of the tested compounds scored in any of these assays.
TRPML1 ag: human mucolipin-1 channel agonism; Q9GZU1; activation, % (test concentration not listed); TRPML1-expressing cells, Ca2+ dye fluorescence, FDSS; 410,000 tested, 0.12% active; in the data active = activation above about 50%; inconclusive = mostly about 30% to 49%
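Calcium fluorescence on an FDSS kinetic reader gave the read-out. Tet-induced TRPML1-DL cells were plated overnight, dye-loaded (Ca8 with quencher, 45-90 min, room temperature, dark), then read 110 s after compound addition, and again 110 s after 4uM final 54-4 (EC80).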
TRPML1 inh: blocks the human TRPML1 channel. Q9GZU1. TRPML1-inducible cells, Ca2+ dye fluorescence, FDSS; hits give low values; inhibition of EC80 agonist-evoked calcium signal. activity change, negative = inhibition, % (test concentration not listed). 390,000 tested, 0.02% active. AID 624415; in the data active = activity change below about -50%; inconclusive = between about -30% and that limit;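 note: stimulus is agonist 54-4 at its EC80 concentration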
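Calcium fluorescence in TRPML1-DL cells induced overnight with Tet: a 110 s read after compound pin addition, then a 110 s antagonist read after challenge with 54-4 at 4 uM final (EC80).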
TRPV1 potentiator: human TRPV1 potentiation; TRPV1-expressing cells, Fluo-8 calcium influx, capsaicin EC20 potentiation; 320,000 tested, 0.02% active; Q8NER1; potentiation, % at 8.33 µM; in the data active = potentiation above about 80%; inconclusive = between about 30% and that limit
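Cells expressing TRPV1 were dye-loaded with Fluo-8 and read kinetically: 10 s baseline, 3 min after compound (agonist portion), then 2 min after EC20 capsaicin (allosteric enhancer portion). Calcium-bound dye fluorescence at 480/520 nm.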
KCNH2 3.1 inh: inhibitors of human KCNH2 3.1 potassium channel isoform; activity change, % (tested at about 1.8 µM); U2OS KCNH2 3.1, thallium flux FluxOr; hits give low values; AID 720553; 340,000 tested, 0.95% active;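 active = maximum activity change below -70%; inconclusive = maximum activity change from -70% to -50%; inactive = maximum activity change above -50%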;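 note: thallium influx rate constant from kinetic fluorescence after stimulation buffer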
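Thallium flux read-out: FluxOr dye with Red40 quencher in HBSS/HEPES, 45 min at RT. Rate constants from kinetic reads were normalized to positive and negative DMSO controls. Cells: U2OS virally expressing the 3.1 isoform.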
TRPV1 agonist: human TRPV1 agonism; AID 540275; 320,000 tested, 0.19% active; TRPV1-expressing cells, Fluo-8 calcium influx, agonist mode; activation, % at 8.33 µM; Q8NER1; in the data active = activation above about 80%; inconclusive = between about 30% and that limit
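Fluo-8 calcium influx in TRPV1-expressing cells, kinetic read (ex 480/em 520 nm). Compound added and read 3 min for agonist activity, followed by capsaicin at EC20 final and 2 min further read for enhancement.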
hERG WT inh: blocks the wildtype human KCNH2 potassium channel; U2OS, BacMam KCNH2, thallium flux FluxOr; hits give low values; activity change, % at 1.84 µM; 340,000 tested, 0.37% active; AID 720551;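 active = maximum activity change below -70%; inconclusive = maximum activity change between -70% and -50%; inactive = maximum activity change above -50%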
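U2OS cells were transduced with wild-type KCNH2 virus (2.03 x 10^8 / mL) for 4 h at room temperature, then cultured overnight at 37 C. Thallium flux was read with FluxOr dye. Rate constants were normalized to DMSO controls.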
Of the large screens only hits and unclear results are named; the others gave an inactive call.

Cc1ccc(NC(=O)c2ccc3c(c2)OCO3)cc1Cl	TRPV1 agonist 83
O=C(c1ccco1)N1CCN(c2ccc([N+](=O)[O-])cc2Cl)CC1	TRPV1 agonist inconclusive (no result: TRPML1 ag, TRPML1 inh)
Cn1c(SCC(=O)Nc2ccccc2Oc2ccccc2)nnc1C1CC1	hERG WT inh -110
CCOC(=O)N1CCc2c(sc(NCc3cccs3)c2C(=O)Nc2cc(Cl)ccc2OC)C1	none (no result: TRPV1 potentiator, KCNH2 3.1 inh, TRPV1 agonist, hERG WT inh)
COc1ccc(Br)cc1CNC(=O)c1nn(-c2ccc(C)cc2)c(=O)c2c1c1ccccc1n2C	none (no result: TRPV1 potentiator, KCNH2 3.1 inh, TRPV1 agonist, hERG WT inh)
COc1ccccc1NS(=O)(=O)c1cccc(NC(=O)Nc2ccccc2)c1	none
COc1ccc(-c2nc(-c3ccccc3)c(-c3ccc(F)cc3)[nH]2)c(OC)c1C	none (no result: TRPV1 potentiator, KCNH2 3.1 inh, TRPV1 agonist, hERG WT inh)
